PubChem BioAssay (NCATS)
Where “and” joins values, the source holds several entries; their conditions need not be identical. Identical values can stand only once. Entries after “also recorded” stand apart in the source; their conditions may differ. Results filed as inconclusive are left out. Where a call stands in place of a potency, no number is given. Calls of active or inactive are those of the source. The call rests on the fitted dose curve.

Experiments:
[1] = Cytotoxicity counterscreen for inhibitors of SARS-CoV-2 cell entry (AID 1645845); further: nearly all actives have a fitted effect of over 50% in size
Procedure, shortened: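 Counterscreen run in the same HEK293-ACE2 line as the pseudotyped-particle entry assay, without particles. Viability after 48 h at 37 C was read as ATP luminescence, scaled between cell-containing and cell-free wells.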

[2] = Primary qHTS to identify inhibitors of SARS-CoV-2 cell entry (AID 1645846); further: nearly all actives have a fitted effect of over 45% in size; further: potency means the concentration at half of the fitted maximal effect
Procedure, shortened: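 Inhibition of spike-mediated entry was scored in human ACE2-transfected Expi293F cells. Particles were MLV-pseudotyped with Wuhan-Hu-1 S carrying a 19-aa C-terminal deletion; signal was luciferase after two days, scaled between spike PP and fusion-protein-free PP.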

[3] = VSVG counterscreen qHTS to identify inhibitors of SARS-CoV-2 cell entry (AID 1645847); further: potency means the concentration at half of the fitted maximal effect; nearly all actives have a fitted effect of over 65% in size
Procedure, shortened: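 Luminescence from a luciferase reporter, normalised to bald particle and VSV-G pseudotyped particle wells, is the read-out. Cells are HEK293 expressing human ACE2, exposed to compound 1 h before a 48 h particle infection at 37 °C.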

[4] = activity change, negative = inhibition: at 57.1 µM (top of the series) unless noted
[5] = SARS-CoV-2 pseudovirus cell entry assay, luminescence, at 57.1 µM (top of the series)

COc1ccc2[nH]cc(CCNC(C)=O)c2c1
Potency [1]: inactive
Potency [2, 4]: inactive
activity change, negative = inhibition [2, 4]: -6.18%

CCCCCN(C)CCC(O)(P(=O)(O)O)P(=O)(O)O
outcome [1]: inactive [at 11.3 µM]; also recorded: inactive [at 5.25 µM]
activity change, negative = inhibition ([2]; SARS-CoV-2 pseudovirus cell entry assay, luminescence, at 5.25 µM (top of the series)): -11.4%
activity change, negative = inhibition ([2]; SARS-CoV-2 pseudovirus cell entry assay, luminescence, at 11.3 µM (top of the series)): -30.6%

CCC1(C)CC(=O)NC1=O (stereo not drawn)
Potency [1]: inactive
Potency [2, 4]: inactive
activity change, negative = inhibition [2, 4]: -9.22% [at 114 µM]

CC(C)(C(=O)c1cccnc1)c1cccnc1
Potency [1]: inactive
Potency [2, 4]: inactive

COc1ccc(C2CNC(=O)C2)cc1OC1CCCC1 (stereo not drawn)
Potency [1]: inactive
activity change, negative = inhibition [2, 4]: 4.15% and -11.8%

CC(C)Cn1cnc2c(N)nc3ccccc3c21
Potency [1]: inactive
Potency [2, 4]: inactive
activity change, negative = inhibition [2, 4]: 0.431% [at 27.1 µM]

Cc1ncc([N+](=O)[O-])n1CC(C)O (stereo not drawn)
Potency [1]: inactive
activity change, negative = inhibition [2, 5]: -6.83%
activity change, negative = inhibition ([2]; SARS-CoV-2 pseudovirus cell entry assay, luminescence, at 114 µM (top of the series)): -38.4%

C[C@]12C=CC(=O)C=C1CC[C@@H]1[C@@H]2C(=O)C[C@@]2(C)[C@H]1CC[C@]2(O)C(=O)CO
Potency [1]: inactive
Potency [2, 4]: inactive
activity change, negative = inhibition [2, 4]: -11.4%

Cc1cc(C)c(NC(=O)CN(CC(=O)O)CC(=O)O)c(C)c1Br
Potency [1]: inactive
activity change, negative = inhibition [2, 4]: -26.2%

CCOC(=O)C1=C[C@@H](OC(CC)CC)[C@H](NC(C)=O)[C@@H](N)C1
Potency [1]: inactive
Potency [2, 4]: inactive
activity change, negative = inhibition [2, 4]: -2%

C[C@@H](CN1CC(=O)NC(=O)C1)N1CC(=O)NC(=O)C1
Potency [1]: inactive
Potency [2, 4]: inactive
activity change, negative = inhibition [2, 4]: -20%

O=c1[nH]cnc2[nH]ncc12
Potency [1]: inactive
Potency [2, 4]: inactive
activity change, negative = inhibition [2, 4]: -11.8% [at 114 µM]

COCCCN1CCC(NC(=O)c2cc(Cl)c(N)c3c2OCC3)CC1
Potency [1]: inactive
Potency [2, 4]: inactive
activity change, negative = inhibition [2, 4]: -5.91%

Nc1ccn([C@@H]2CS[C@H](CO)O2)c(=O)n1
Potency [1]: inactive
Potency [2, 4]: inactive
activity change, negative = inhibition [2, 4]: -19.3% [at 114 µM]

CC(=O)Nc1ccc(C(=O)O)cc1
Potency [1]: inactive
Potency [2, 4]: inactive

CC(=O)CC(c1ccccc1)c1c(O)c2ccccc2oc1=O (stereo not drawn)
Potency [1]: inactive
Potency [2, 4]: inactive
activity change, negative = inhibition [2, 4]: 0.432%

C[C@]12C=CC(=O)C=C1CC[C@@H]1[C@@H]2[C@@H](O)C[C@@]2(C)[C@H]1CC[C@]2(O)C(=O)CO
Potency [3]: 13.6 µM (active)

CN1C(C(=O)Nc2ccccn2)=C(O)c2ccccc2S1(=O)=O
Potency [3]: 21.5 µM (active)

CCCCC(O)/C=C(C)/C=C/C=C/C(=O)N1CCCC1=O (stereo not drawn)
activity change, negative = inhibition [2, 4]: -3.29%

CCCCOCCOC(=O)c1cccnc1
Potency [2, 4]: inactive

CC1(C)O[C@@H]2C[C@H]3[C@@H]4C[C@H](F)C5=CC(=O)C=C[C@]5(C)[C@@]4(F)[C@@H](O)C[C@]3(C)[C@]2(C(=O)CO)O1
Potency [2, 4]: inactive
activity change, negative = inhibition [2, 4]: -12.3%

O=C1[C@@H]2[C@H]3CC[C@H](C3)[C@@H]2C(=O)N1CCCCN1CCN(c2ncccn2)CC1
activity change, negative = inhibition [2, 4]: -0.993%

CCc1cc(C(N)=S)ccn1
Potency [2, 4]: inactive
activity change, negative = inhibition [2, 4]: -20.7%

NS(=O)(=O)c1cc(Cl)c(Cl)c(S(N)(=O)=O)c1
activity change, negative = inhibition [2, 4]: -0.105%

COc1cc(NS(C)(=O)=O)ccc1Nc1c2ccccc2nc2ccccc12
Potency [2, 4]: 1 µM (active) and 708 nM (active)

Cc1c(Nc2ncccc2C(=O)O)cccc1C(F)(F)F
Potency [2, 4]: inactive

CC(=O)Nc1ccc(S(=O)(=O)Nc2cc(C)on2)cc1
Potency [2, 4]: inactive

CC(C)COC(=O)c1ccc(N)cc1
Potency [2, 4]: inactive

CCN1CCN(C(=O)N[C@@H](C(=O)N[C@@H]2C(=O)N3[C@@H]2SC(C)(C)[C@H]3C(=O)O)c2ccccc2)C(=O)C1=O
Potency [2, 4]: inactive

CC(C)(C)CC(C)(C)c1ccc(OCCOCC[N+](C)(C)Cc2ccccc2)cc1
Potency [2, 4]: 20 µM (active)

CCCc1c2oc(C(=O)O)cc(=O)c2cc2c(=O)cc(C(=O)O)n(CC)c12
activity change, negative = inhibition [2, 4]: -16.5%

Cc1ccsc1/C=C/C1=NCCCN1C
activity change, negative = inhibition [2, 4]: -11.3%

CC(=O)OC(C)C[N+](C)(C)C (stereo not drawn)
Potency [2, 4]: inactive

NC(CO)(CO)CO
Potency [2, 4]: inactive

CC1CCN(CCCC(=O)c2ccc(F)cc2)CC1
activity change, negative = inhibition [2, 4]: -25%

CN[C@@H]1CCc2[nH]c3ccc(C(N)=O)cc3c2C1
activity change, negative = inhibition [2, 4]: -34.4%

Nc1ccn(C[C@@H](CO)OCP(=O)(O)O)c(=O)n1
activity change, negative = inhibition [2, 4]: -18.8% [at 11.3 µM]
outcome [2, 4]: inactive [at 0.702 µM]

Nc1nc2ccc(OC(F)(F)F)cc2s1
Potency [2, 4]: inactive

Nc1ncnc2nc[nH]c12
Potency [2, 4]: inactive

CC(=O)S[C@@H]1CC2=CC(=O)CC[C@]2(C)[C@H]2CC[C@@]3(C)[C@@H](CC[C@@]34CCC(=O)O4)[C@H]12
activity change, negative = inhibition [2, 4]: -11%

CCOC(=O)/C=C(C)/C=C/C=C(C)/C=C/c1c(C)cc(OC)c(C)c1C
activity change, negative = inhibition [2, 4]: -11.5%

O=C(OOC(=O)c1ccccc1)c1ccccc1
Potency [2, 4]: inactive

C[C@@H]1CN(c2c(F)c(F)c3c(=O)c(C(=O)O)cn(C4CC4)c3c2F)C[C@H](C)N1
Potency [2, 4]: inactive

CC(=O)Nc1c(I)cc(I)c(C(=O)O)c1I
Potency [2, 4]: inactive

Cc1c[nH]c2ccccc12
activity change, negative = inhibition [2, 4]: -24.2%

C[C@](N)(Cc1ccc(O)cc1)C(=O)O
outcome [2, 4]: inactive [at 5.25 µM]

CC(=O)Oc1cc(C(C)C)c(OCCN(C)C)cc1C
Potency [2, 4]: inactive

CC(=O)NCCCS(=O)(=O)O
activity change, negative = inhibition ([2]; SARS-CoV-2 pseudovirus cell entry assay, luminescence, at 27.1 µM (top of the series)): 1.79%
activity change, negative = inhibition [2, 5]: -6.89%

COc1ccc(-c2cc(=O)c3c(O)cc(O[C@@H]4O[C@H](CO[C@@H]5O[C@@H](C)[C@H](O)[C@@H](O)[C@H]5O)[C@@H](O)[C@H](O)[C@H]4O)cc3o2)cc1O
Potency [2, 4]: inactive

C#CCC(Cc1cnc2nc(N)nc(N)c2n1)c1ccc(C(=O)N[C@@H](CCC(=O)O)C(=O)O)cc1 (stereo partly drawn)
activity change, negative = inhibition [2, 4]: -93.7%

CCCc1nc(C(C)(C)O)c(C(=O)OCc2oc(=O)oc2C)n1Cc1ccc(-c2ccccc2-c2nn[nH]n2)cc1
activity change, negative = inhibition [2, 4]: -0.861%

COC(=O)CCCCC(CCSS/C(CCO)=C(\C)N(C=O)Cc1cnc(C)nc1N)SC(C)=O (stereo not drawn)
Potency [2, 4]: inactive

c1ccc(-c2nc[nH]c2-c2ccccc2)cc1
Potency [2, 4]: inactive

COc1cc(OC)c(C(=O)CCCN2CCCC2)c(OC)c1
activity change, negative = inhibition [2, 4]: -26.6%

Cc1ccccc1N1CCN(CCc2nnc3n2CCCC3)CC1
Potency [2, 4]: inactive

CS(=O)(=O)c1ccc([C@@H](O)[C@@H](CF)NC(=O)C(Cl)Cl)cc1
activity change, negative = inhibition [2, 4]: -26.1%
